Laboratory results as given in PubChem BioAssay (NCI).
Several values for one entry are separate records, joined by “and”; a condition that tells them apart may be missing. Identical values can stand only once. The panel holds about 79,000 compounds, 15% with a hit somewhere; the sample as a whole holds those more often. More than one record can exist for a structure, and the calls need not agree. Activity calls are given as the source filed them. Cut-off read from the data, not from the text of the source: active = growth inhibition above about 70%; inactive = the rest.

Tests used:
[1] = NCI Yeast Anticancer Drug Screen. Data for the rad50 strain (AID 155);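 note: 0% = growth of vehicle-only cultures of the same strain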; settings: S. cerevisiae rad50 strain growth inhibition, stronger effect = higher value
How it was run: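 Inhibition values express reduced yeast growth in compound-treated cultures relative to vehicle-treated controls.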

[2] = NCI Yeast Anticancer Drug Screen. Data for the mec2-1 strain (AID 157); settings: S. cerevisiae mec2-1 strain, stronger effect = higher value
How it was run: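 Each compound was tested on mec2-1 yeast, a strain altered in DNA damage repair or cell cycle control. Growth inhibition is reported relative to vehicle.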

[3] = NCI Yeast Anticancer Drug Screen. Data for the sgs1 mgt1 strain (AID 161);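 note: 0% = growth of cultures given vehicle only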; settings: S. cerevisiae sgs1 mgt1 strain, stronger effect = higher value
How it was run: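 Mutant yeast exposed to compound; growth scored against vehicle-only wells.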

[4] = NCI Yeast Anticancer Drug Screen. Data for the cln2 rad14 strain (AID 165);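 note: 0% = growth equal to vehicle treated cultures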; settings: S. cerevisiae cln2 rad14 strain, stronger effect = higher value
How it was run: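 Test compounds were added to cln2 rad14 yeast cultures; inhibition of growth was then determined by comparison with vehicle treatment.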

[5] = NCI Yeast Anticancer Drug Screen. Data for the bub3 strain (AID 167); settings: S. cerevisiae bub3 mutant strain, stronger effect = higher value
How it was run: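 Steps: expose the mutant yeast strain to compound; grow alongside vehicle-treated cultures; measure growth; express inhibition against the vehicle cultures.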

[6] = NCI Yeast Anticancer Drug Screen. Data for the mlh1 rad18 strain (AID 175); settings: S. cerevisiae mlh1 rad18 strain growth inhibition, stronger effect = higher value
How it was run: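 Inhibition values reflect reduced growth of mutant yeast versus vehicle-treated controls following compound exposure; the mutations affect DNA damage repair.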

[7] = at 5.0 µM (retest, dose inferred, filed as 0.5)
[8] = at 50.0 µM (retest, dose inferred, filed as 5.0)

Structure (SMILES) | growth inhibition [1, 7] | growth inhibition [1, 8] | growth inhibition ([1]; at 50.0 µM) | growth inhibition [2, 7] | growth inhibition [2, 8] | growth inhibition ([2]; at 50.0 µM) | growth inhibition [3, 7] | growth inhibition [3, 8] | growth inhibition ([3]; at 50.0 µM) | growth inhibition [4, 7] | growth inhibition [4, 8] | growth inhibition ([4]; at 50.0 µM) | growth inhibition [5, 7] | growth inhibition [5, 8] | growth inhibition ([5]; at 50.0 µM) | growth inhibition [6, 7] | growth inhibition [6, 8] | growth inhibition ([6]; at 50.0 µM)
Cn1c2nc3ccccc3c-2cc2ccccc21 | 44% (inactive) | 85% (active) | 84% (active) and 85.2% (active) | 27% (inactive) | 75% (active) | 77.8% (active) and 71.2% (active) | 38% (inactive) | 83% (active) | 70% (inactive) and 68.5% (inactive) | 41% (inactive) | 74% (active) | 60.5% (inactive) and 59.4% (inactive) | 30% (inactive) | 83% (active) | 70.8% (active) and 68.2% (inactive) | 48% (inactive) | 83% (active) | 76.7% (active) and 72.6% (active)
O=Nc1ccc(C=C2C(=O)C=CC2=O)cc1 | 94% (active) | 98% (active) | 99.5% (active) | 99% (active) | 99% (active) | 99.7% (active) | 94% (active) | 99% (active) | 99.4% (active) | 72% (active) | 98% (active) | 99% (active) | 84% (active) | 99% (active) | 99.4% (active) | 97% (active) | 98% (active) | 99.5% (active)
Cc1noc(-c2ccc([N+](=O)[O-])o2)n1 | 6% (inactive) | 85% (active) | 93.5% (active) | -1% (inactive) | 82% (active) | 52.1% (inactive) | 5% (inactive) | 87% (active) | 74.6% (active) | -6% (inactive) | 57% (inactive) | 57.9% (inactive) | 2% (inactive) | 80% (active) | 63.9% (inactive) | 24% (inactive) | 94% (active) | 87.8% (active)
Oc1ccc2ccccc2c1Cc1c(O)ccc2ccccc12 | -1% (inactive) | 86% (active) | 33% (inactive) and 99.2% (active) | 11% (inactive) | 96% (active) | 29.8% (inactive) and 22.7% (inactive) | 7% (inactive) | 53% (inactive) | 44.1% (inactive) and 99.5% (active) | -25% (inactive) | 95% (active) | 21.6% (inactive) and 97.8% (active) | -6% (inactive) | 95% (active) | 16.2% (inactive) and 48.6% (inactive) | -8% (inactive) | 89% (active) | 16.4% (inactive) and 99.3% (active)
O=NC1C(Br)C2CC1C1C(Cl)C(Cl)CC21 (stereo unspecified) | 6% (inactive) | 10% (inactive) | 58.7% (inactive) | 12% (inactive) | 13% (inactive) | 29.9% (inactive) | -5% (inactive) | 6% (inactive) | 76.8% (active) | -2% (inactive) | -7% (inactive) | 44.1% (inactive) | 1% (inactive) | -6% (inactive) | 10.1% (inactive) | 25% (inactive) | 66% (inactive) | 49.2% (inactive)
C/C(=N\O)c1cc(Br)cc([N+](=O)[O-])c1O | 1% (inactive) | 14% (inactive) | 6.45% (inactive) | 7% (inactive) | 35% (inactive) | 4.15% (inactive) | 3% (inactive) | 27% (inactive) | 4.95% (inactive) | 13% (inactive) | 11% (inactive) | 39% (inactive) | 4% (inactive) | 10% (inactive) | 8.3% (inactive) | 5% (inactive) | 25% (inactive) | 14.8% (inactive)
Cc1nc2c(Br)cc(Br)cc2c(=O)n1-c1ccccc1NC1OC(CO)C(O)C(O)C1O (stereo unspecified) | 9% (inactive) | 41% (inactive) | -11.9% (inactive) and 65.8% (inactive) | 5% (inactive) | 32% (inactive) | -33.6% (inactive) and 17.9% (inactive) | 7% (inactive) | 25% (inactive) | -5.65% (inactive) and 47.2% (inactive) | 11% (inactive) | 75% (active) | -54.8% (inactive) and 64.5% (inactive) | 7% (inactive) | 56% (inactive) | -31.3% (inactive) and 74.8% (active) | -25% (inactive) | 67% (inactive) | -35.1% (inactive) and 75% (active)
